Results reported in PubChem BioAssay.
Activity calls are given as the source filed them.

How the values were obtained:
Albumin (Bos taurus) = Albumin (Bos taurus) (UniProt P02769); assay: compounds binding labelled BSA control protein – biochemical, small-molecule microarray, Alexa647 label, 635/667 nm fluorescence, artefact control for SMM control protein annotation, profiling panel (AID 1118); settings: BSA-A647 binding, fluorescence 635 nm, higher = more signal;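 note: score merges 667 nm emission intensity and signal-to-noise per printed compound spot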
Chain of Albumin (Bos taurus) (P02769 whole entry, looked up): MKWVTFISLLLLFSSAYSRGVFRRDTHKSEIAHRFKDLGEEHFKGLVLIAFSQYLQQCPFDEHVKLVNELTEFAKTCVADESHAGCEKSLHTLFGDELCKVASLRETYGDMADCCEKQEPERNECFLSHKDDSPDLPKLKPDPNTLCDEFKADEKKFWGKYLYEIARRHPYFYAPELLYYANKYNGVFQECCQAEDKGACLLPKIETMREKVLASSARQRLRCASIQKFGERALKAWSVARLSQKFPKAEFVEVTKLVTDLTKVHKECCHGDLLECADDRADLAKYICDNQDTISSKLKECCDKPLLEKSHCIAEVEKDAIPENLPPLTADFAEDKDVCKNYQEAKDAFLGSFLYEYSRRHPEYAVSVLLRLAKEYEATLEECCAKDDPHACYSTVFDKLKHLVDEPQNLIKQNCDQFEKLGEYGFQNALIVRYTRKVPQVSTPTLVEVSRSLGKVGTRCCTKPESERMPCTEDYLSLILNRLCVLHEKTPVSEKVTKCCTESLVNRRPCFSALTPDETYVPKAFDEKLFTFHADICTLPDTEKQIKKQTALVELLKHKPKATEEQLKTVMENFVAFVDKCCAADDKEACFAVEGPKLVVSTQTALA

[1] = probe aXIP binding to arrayed compounds – biochemical, NeuroSMM set, 635/667 nm fluorescence, primary screen (AID 1119); settings: small-molecule microarray, higher = more signal, called active from +8 up or from −8 down;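 note: probe is the protein aXip251-270 applied at 1 µg/mL to compound-printed slides; binding of probe to printed compounds measured as 667 nm fluorescence plus signal to noise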
[2] = probe aNOTCH3 binding on compound microarray – biochemical, small-molecule microarray, 635/667 nm fluorescence, primary screen (AID 1120); settings: higher = more signal;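 note: probe is a biotin-tagged antibody raised against NOTCH3 rather than NOTCH3 protein; score merges spot fluorescence near 667 nm with spot signal to noise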
[3] = probe aNOTCH2 binding on compound microarray – biochemical, small-molecule microarray, 635/667 nm fluorescence, primary screen (AID 1121); settings: higher = more signal;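 note: score merges feature fluorescence read at 667 nm with its signal to noise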
[4] = molecular target: Carbonic anhydrase 2 (Homo sapiens) (UniProt P00918); assay: compounds binding carbonic anhydrase 2 – biochemical, small-molecule microarray, Alexa647-labelled CAII, profiling panel (AID 1122); settings: CAII-A647 binding fluorescence, higher = more signal
[5] = COS7 lysate on small-molecule microarray, probe aHis, 635 nm (AID 1123); settings: COS7 cell lysate, fluorescence, higher = more signal;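 note: z-score combines 667nm fluorescence intensity with signal-to-noise per printed compound spot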
[6] = probe aLAP1 signal on lysate-treated microarray – cell lysate, small-molecule microarray, COS7 lysate, primary screen (AID 1124); settings: probe aLAP1, fluorescence, higher = more signal;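 note: lysate comes from COS7 cells expressing LAP1 and is applied at 0.3 µg/mL; score merges spot fluorescence near 667 nm with signal-to-noise over triplicate slides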
Sam68 (KHDRBS1) = assay: compounds binding KHDRBS1 protein – biochemical, small-molecule microarray, 635 nm fluorescence, primary screen (AID 1125); settings: higher = more signal;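 note: score merges 667 nm channel intensity with signal to noise over triplicate slides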
[7] = test system: Chordin-like protein 2 (CHRDL2); assay: compounds binding chordin-like 2 – biochemical, small-molecule microarray, 635 nm fluorescence, primary screen (AID 1126); settings: fluorescence 635 nm, higher = more signal;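 note: printed compound slides probed with Chrdl2 protein at 4 µg/mL for 1 h at 4 C; score merges 667 nm emission intensity with signal to noise over three replicate slides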
[8] = molecular target: Concanavalin-A (Canavalia ensiformis) (UniProt P02866); assay: compounds binding concanavalin A lectin – biochemical, small-molecule microarray, Alexa647 label, 635 nm, artefact control for SMM control protein annotation, primary screen (AID 1127); settings: ConA-A647 binding fluorescence, higher = more signal;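 note: z combines 667 nm emission intensity with signal-to-noise across three replicate slides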
Chain of Concanavalin-A (Canavalia ensiformis) (P02866 whole entry, looked up): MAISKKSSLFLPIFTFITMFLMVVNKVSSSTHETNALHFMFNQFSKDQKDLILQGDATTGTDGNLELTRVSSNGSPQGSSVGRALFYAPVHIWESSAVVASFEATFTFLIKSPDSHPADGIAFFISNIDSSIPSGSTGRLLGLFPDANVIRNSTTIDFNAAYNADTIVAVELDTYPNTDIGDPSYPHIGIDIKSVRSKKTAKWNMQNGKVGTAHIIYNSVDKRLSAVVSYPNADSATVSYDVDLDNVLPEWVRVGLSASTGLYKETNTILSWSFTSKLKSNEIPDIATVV

[9] = compounds binding Alexa647 anti-His antibody – biochemical, small-molecule microarray, 635 nm fluorescence, artefact control for SMM control protein annotation, primary screen (AID 1128); settings: higher = more signal;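 note: score merges feature fluorescence with signal-to-noise for each printed compound spot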
[10] = test system: Human papillomavirus type 1a E7 protein (residues 1-88); assay: HPV1a E7 small-molecule binders, primary screen, biochemical, small-molecule microarray, residues 1-88, 635 nm (AID 1129); settings: small-molecule microarray binding, fluorescence 635 nm; higher = more signal
[11] = molecular target: Focal adhesion kinase 1 (Homo sapiens) (UniProt Q05397); assay: PTK2 protein binding on printed compound slides – biochemical, small-molecule microarray, 635/667 nm fluorescence, BSA, DTT, primary screen (AID 1130); settings: 635 nm fluorescence, higher = more signal;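 note: composite of spot emission at 667 nm and signal to noise over triplicate slides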
Chain of Focal adhesion kinase 1 (Homo sapiens) (Q05397 whole entry, looked up): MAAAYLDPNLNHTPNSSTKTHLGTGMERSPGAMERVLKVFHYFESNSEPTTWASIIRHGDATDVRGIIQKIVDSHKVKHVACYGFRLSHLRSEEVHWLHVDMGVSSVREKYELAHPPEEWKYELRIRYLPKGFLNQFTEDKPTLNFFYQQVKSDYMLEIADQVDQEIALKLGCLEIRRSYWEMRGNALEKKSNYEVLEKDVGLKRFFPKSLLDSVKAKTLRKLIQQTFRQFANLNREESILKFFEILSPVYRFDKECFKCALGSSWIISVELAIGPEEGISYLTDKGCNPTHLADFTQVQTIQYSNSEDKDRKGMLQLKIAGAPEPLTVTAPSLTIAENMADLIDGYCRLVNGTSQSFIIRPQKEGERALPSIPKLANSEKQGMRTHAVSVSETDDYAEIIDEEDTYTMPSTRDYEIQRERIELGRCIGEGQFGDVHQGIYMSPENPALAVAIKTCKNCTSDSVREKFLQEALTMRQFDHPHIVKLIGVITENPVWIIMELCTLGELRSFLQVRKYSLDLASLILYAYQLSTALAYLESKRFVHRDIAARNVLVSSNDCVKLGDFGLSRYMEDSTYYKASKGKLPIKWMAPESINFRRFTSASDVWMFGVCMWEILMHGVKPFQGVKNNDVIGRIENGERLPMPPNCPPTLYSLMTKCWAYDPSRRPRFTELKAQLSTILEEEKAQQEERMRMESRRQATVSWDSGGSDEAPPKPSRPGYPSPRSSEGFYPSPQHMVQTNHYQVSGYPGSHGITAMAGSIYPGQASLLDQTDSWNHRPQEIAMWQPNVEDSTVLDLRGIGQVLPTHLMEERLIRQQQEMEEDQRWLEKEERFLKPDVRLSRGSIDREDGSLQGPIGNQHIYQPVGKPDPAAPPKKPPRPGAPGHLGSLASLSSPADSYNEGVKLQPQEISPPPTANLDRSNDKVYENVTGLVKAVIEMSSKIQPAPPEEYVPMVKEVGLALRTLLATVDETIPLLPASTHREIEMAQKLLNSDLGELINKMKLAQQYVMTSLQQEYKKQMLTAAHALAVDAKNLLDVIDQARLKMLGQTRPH

[12] = test system: Fibrinogen (Alexa647-labelled); assay: Alexa647-fibrinogen binding to printed small molecules – biochemical, small-molecule microarray, 635/667 nm fluorescence, artefact control for SMM control-protein annotation, profiling panel (AID 1131); settings: fibrinogen-A647 binding fluorescence, higher = more signal;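 note: z-score merges 667 nm fluorescence with per-spot signal-to-noise over triplicate slides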
[13] = molecular target: Follistatin (Homo sapiens) (UniProt P19883); assay: FST protein binding to printed compounds – biochemical, small-molecule microarray, 635/667 nm fluorescence, primary screen (AID 1132); settings: 635 nm fluorescence, higher = more signal
Chain of Follistatin (Homo sapiens) (P19883 whole entry, looked up): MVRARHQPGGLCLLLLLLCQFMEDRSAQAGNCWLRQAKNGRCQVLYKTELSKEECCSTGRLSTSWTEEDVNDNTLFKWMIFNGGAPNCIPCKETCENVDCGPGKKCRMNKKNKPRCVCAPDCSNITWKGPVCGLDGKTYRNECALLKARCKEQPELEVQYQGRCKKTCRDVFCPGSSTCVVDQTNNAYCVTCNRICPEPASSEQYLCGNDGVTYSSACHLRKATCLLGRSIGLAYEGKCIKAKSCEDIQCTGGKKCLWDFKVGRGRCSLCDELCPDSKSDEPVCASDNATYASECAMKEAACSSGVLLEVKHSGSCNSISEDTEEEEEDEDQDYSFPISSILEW

[14] = molecular target: Fibroblast growth factor 2 (Homo sapiens) (UniProt P09038); assay: basic fibroblast growth factor binding to printed compounds – biochemical, small-molecule microarray, 635/667 nm fluorescence, primary screen (AID 1133); settings: FGF2, fluorescence 635/667, higher = more signal
Chain of Fibroblast growth factor 2 (Homo sapiens) (P09038 whole entry, looked up): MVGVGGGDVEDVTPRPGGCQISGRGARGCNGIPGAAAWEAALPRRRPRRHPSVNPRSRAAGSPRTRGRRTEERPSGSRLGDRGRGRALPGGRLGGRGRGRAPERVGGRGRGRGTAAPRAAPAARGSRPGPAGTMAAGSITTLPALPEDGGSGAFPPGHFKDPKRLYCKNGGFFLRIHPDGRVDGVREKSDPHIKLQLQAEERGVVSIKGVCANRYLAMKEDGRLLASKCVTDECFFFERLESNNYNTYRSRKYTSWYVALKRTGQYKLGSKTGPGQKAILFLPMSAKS

[15] = JC-1 mitochondrial potential readout, lung cancer cells – cell-based, A549, JC-1 fluorescence, basal, 24 h, 100 nL, profiling panel (AID 1138); settings: higher = more signal;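 note: A549 lung adenocarcinoma cells under basal conditions with no added stimulus; test concentration not given here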
Lefty1 = Lefty1 protein binding to printed compounds – biochemical, small-molecule microarray, 635/667 nm fluorescence, primary screen (AID 1139); settings: fluorescence 635/667, higher = more signal
[16] = test system: wheat germ agglutinin (Triticum aestivum), Alexa647-labelled; assay: Alexa647-WGA lectin binding to printed small molecules – biochemical, small-molecule microarray, 635/667 nm fluorescence, artefact control for SMM control-protein annotation, profiling panel (AID 1140); settings: WGA-A647 binding, 635 nm fluorescence, higher = more signal;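 note: score merges 667 nm feature emission with signal to noise over triplicate slides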
[17] = molecular target: Luciferin 4-monooxygenase (Photinus pyralis) (UniProt P08659); assay: inhibition of purified Photinus pyralis luciferase – biochemical, luminescence, purified enzyme, 2006 set, primary screen (AID 1141); settings: purified firefly luciferase, SteadyGlo luminescence, 30 min; higher = more signal, called active from +8 up or from −8 down;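 note: cell-free assay with purified firefly luciferase at 100 ng per well in PBS; test concentration not given here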
Chain of Luciferin 4-monooxygenase (Photinus pyralis) (P08659 whole entry, looked up): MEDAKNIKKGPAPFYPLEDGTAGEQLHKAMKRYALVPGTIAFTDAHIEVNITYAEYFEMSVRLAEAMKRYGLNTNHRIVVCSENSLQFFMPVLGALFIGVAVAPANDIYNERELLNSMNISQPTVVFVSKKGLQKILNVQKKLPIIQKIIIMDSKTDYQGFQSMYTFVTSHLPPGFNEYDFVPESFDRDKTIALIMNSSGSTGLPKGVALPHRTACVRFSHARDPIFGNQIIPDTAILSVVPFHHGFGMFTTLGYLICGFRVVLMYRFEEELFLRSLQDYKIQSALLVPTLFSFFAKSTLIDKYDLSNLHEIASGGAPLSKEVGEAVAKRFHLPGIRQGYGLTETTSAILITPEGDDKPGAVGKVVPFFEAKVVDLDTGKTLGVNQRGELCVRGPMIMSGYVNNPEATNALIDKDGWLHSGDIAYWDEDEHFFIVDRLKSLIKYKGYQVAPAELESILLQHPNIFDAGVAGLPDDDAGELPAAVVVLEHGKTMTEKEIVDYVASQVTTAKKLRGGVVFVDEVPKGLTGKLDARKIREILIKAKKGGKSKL

SMILES | composite z-score (Albumin (Bos taurus)) | composite Z-score [1] | composite z-score [2] | composite z-score [3] | composite z-score [4] | composite z-score [5] | composite z-score [6] | composite z-score (Sam68 (KHDRBS1)) | composite z-score [7] | composite z-score [8] | composite z-score [9] | composite z-score [10] | composite z-score [11] | composite z-score [12] | composite z-score [13] | composite z-score [14] | z-score [15] | composite z-score (Lefty1) | composite z-score [16] | z-score [17]
COCCOC(=O)N1C(=O)[C@@]2(c3cc(C#CC4(O)CCCCCC4)ccc31)[C@H](C(=O)N1CCc3cc(OC)c(OC)cc3C1)[C@H]1C(=O)O[C@H](c3ccccc3)[C@H](c3ccccc3)N1[C@@H]2c1ccc(OCCO)cc1 | 0.121 | 0.28 (inactive) | -0.021 | -0.0617 | 0.515 | 0.535 | 0.272 | 1.31 | 0.666 | 1.12 | 0.244 | 0.867 | 1.06 | 0.682 | 1.29 | 1.32 | -1.11 | 1.23 | 0.475 | -1.07 (inactive)
[N-]=[N+]=Nc1ccccc1[C@@H]1OC(c2ccc(OCCCO)cc2)=N[C@]1(Cc1ccccc1)C(=O)N1CCCCC1 | 0.712 | 0.254 (inactive) | 0.22 | -0.108 | 0.415 | 1.94 | 1.36 | 1.29 | -0.365 | 0.948 | 0.782 | 1.24 | 0.218 | 1.02 | 1.21 | 0.768 | -1.07 | 0.816 | 1.03 | -5.31 (inactive)
C=CCOC(=O)[C@@H]1[C@H]2C(=O)O[C@H](c3ccccc3)[C@H](c3ccccc3)N2[C@H](c2ccc(OCCOC(=O)[C@@H]3C[C@@H]4C(=O)N[C@@H](CCCC[N+](C)(C)C)C(=O)N4[C@@H]3c3ccc(O)cc3)cc2)[C@@]12C(=O)Nc1ccc(I)cc12 | 0.118 | -0.0092 (inactive) | 0.0282 | -0.084 | 0.473 | 1.92 | 0.417 | 1.29 | 0.841 | 0.756 | 2.68 | 1.15 | 0.67 | 0.412 | 1.12 | 1.24 | -1.76 | 1.08 | 0.216 | -2.38 (inactive)
COCCOC(=O)N1C(=O)[C@@]2(c3cc(C#CCCO)ccc31)[C@H](C(=O)Nc1nc3ccccc3s1)[C@H]1C(=O)O[C@H](c3ccccc3)[C@H](c3ccccc3)N1[C@@H]2c1ccc(O)cc1 | -0.767 | 0.326 (inactive) | 0.177 | 0.0687 | 0.473 | 2.08 | 0.799 | 1.31 | 0.791 | 1.17 | 2.54 | 1.24 | 0.978 | 0.919 | 1.38 | 1.28 | -0.137 | 1.05 | 0.777 | 0.57 (inactive)
CCCCNC(=O)c1ccc(C#CC(C)(C)C)c(OC(C)=O)c1 | 0.691 | 0.0956 (inactive) | 0.0744 | -0.181 | 0.728 | -0.0302 | -0.0555 | 1.02 | 0.641 | 0.744 | 0.213 | 0.712 | 0.797 | 0.587 | 0.665 | 0.553 | -0.895 | 0.777 | 0.64 | 0.856 (inactive)
C=CC[C@@]1(C(=O)NCCCOC)N=C(c2ccc(OCCCO)cc2)O[C@@H]1c1ccccc1N=[N+]=[N-] | 0.896 | -0.349 (inactive) | 0.356 | -0.125 | 0.224 | 1.73 | 0.209 | 1.01 | -0.325 | 0.562 | 2.2 | 1.21 | 0.474 | 1.03 | 1.28 | 0.0912 | 1.3 | -0.115 | 0.736 | -3.67 (inactive)
COc1ccc(C#Cc2ccc3c(c2)[C@]2(C(=O)N3)[C@H](C(=O)O)[C@H]3C(=O)O[C@H](c4ccccc4)[C@H](c4ccccc4)N3[C@@H]2c2ccc(O)cc2)cc1 | 0.314 | -0.118 (inactive) | -0.243 | -0.0664 | 0.659 | 1.15 | 0.577 | 0.285 | -0.844 | -0.425 | -0.272 | 0.691 | 0.0564 | -0.142 | -0.474 | -0.521 | -2.42 | -0.422 | 0.208 | -1.01 (inactive)
[N-]=[N+]=Nc1ccccc1[C@@H]1OC(c2ccc(OCCCO)cc2)=N[C@]1(Cc1ccccc1)C(=O)O | 0.893 | 0.008 (inactive) | 0.136 | -0.0068 | 0.62 | 1.23 | -0.25 | 1.3 | 0.155 | 0.665 | 1.87 | 1.21 | 0.854 | 0.803 | 1.31 | 0.32 | 0.506 | -0.028 | 1.09 | -9.46 (active)
CCOC(=O)C1=CC[C@@H](c2ccccc2F)N(S(=O)(=O)c2ccc(C)cc2)[C@H]1c1ccccc1 | 0.437 | -0.244 (inactive) | 0.103 | 0.0416 | 0.338 | 1.19 | 0.212 | 1.18 | 0.0943 | 0.83 | 0.477 | 1.07 | 0.13 | 0.756 | 0.685 | 0.0808 | 1.4 | 0.644 | 0.349 | 1.56 (inactive)
NCCCCCCNC(=O)[C@@H]1C[C@@H]2C(=O)N[C@@H](CCCCN)C(=O)N2[C@@H]1c1ccc(O)cc1 | -1.58 | 1.7 (inactive) | -0.0431 | -0.0386 | 0.782 | 1.68 | 1.18 | 0.762 | 0.667 | 0.0619 | 1.91 | 0.153 | 0.353 | -1.97 | 0.998 | 1 | -0.903 | 0.731 | 0.961 | 0.715 (inactive)
CC[C@@H]1C=C(C(=O)O)[C@H](c2ccc(C#N)cc2)N1S(=O)(=O)c1ccc(C)cc1 | 0.173 | 0.474 (inactive) | -0.0077 | -0.046 | 0.838 | 3.03 | 1.44 | 1.09 | -1.52 | 0.91 | 3.35 | 0.845 | 0.941 | -0.0509 | -0.594 | -0.105 | -0.0902 | -0.833 | 1.09 | 0.522 (inactive)
